A short description of test [1]: NCI Yeast Anticancer Drug Screen. Data for the rad50 strain (AID 155).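 Also: 0% = growth of vehicle-only cultures of the same strain.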 Particulars: S. cerevisiae rad50 strain growth inhibition, hits give high values. The method in brief: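 Genetically altered yeast (DNA repair pathway); compound treatment; growth inhibition vs vehicle ctrl.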
A short description of test [2]: NCI Yeast Anticancer Drug Screen. Data for the mec2-1 strain (AID 157). Particulars: S. cerevisiae mec2-1 strain, hits give high values. The method, boiled down:
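Yeast mec2-1 mutant treated with compound. Readout: growth inhibition vs vehicle controls.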

The nature of test [3]: NCI Yeast Anticancer Drug Screen. Data for the sgs1 mgt1 strain (AID 161).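 Also: 0% = growth of cultures given vehicle only.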 Particulars: S. cerevisiae sgs1 mgt1 strain, hits give high values. The method in brief: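 Genetically altered yeast, compound exposure, growth inhibition relative to vehicle.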
Test [4] in a line: NCI Yeast Anticancer Drug Screen. Data for the cln2 rad14 strain (AID 165).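 Also: 0% = growth equal to vehicle treated cultures.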 The settings on record: S. cerevisiae cln2 rad14 strain, hits give high values. The method in brief: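 cln2 rad14 yeast strain; compound exposure; growth inhibition read vs vehicle controls.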
Test [5] in a line: NCI Yeast Anticancer Drug Screen. Data for the bub3 strain (AID 167). The settings on record: S. cerevisiae bub3 mutant strain, hits give high values. The method, boiled down:
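Yeast carrying a defined mutation is treated with each compound, and growth is compared with that of vehicle-exposed cells to give inhibition.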

Test [6] is described as follows: NCI Yeast Anticancer Drug Screen. Data for the mlh1 rad18 strain (AID 175). Particulars: S. cerevisiae mlh1 rad18 strain growth inhibition, hits give high values. The method, boiled down: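 Yeast w/ defined DNA-repair lesions; compound exposure; growth vs vehicle controls → % inhibition.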
The mark [7] stands for this setting: at 5.0 µM (retest, dose inferred, filed as 0.5).
[8] abbreviates: at 50.0 µM (retest, dose inferred, filed as 5.0).

The structures appear in SMILES notation. This is part of a sample that, as a whole, favours compounds with a hit. Of some 79,000 tested, about 15% had one in any assay. Unmarked numbers belong to inactive results. Activity calls are given as the source filed them. Rule as the data show it: active = growth inhibition above about 70%; inactive = the rest.

Consider `C[C@]12CC[C@H](O)C[C@@H]1CC[C@@H]1[C@@H]2CC[C@]2(C)C(=O)/C(=C/O)C[C@@H]12`, for which the growth inhibition was -1% in test [1] (setting [7]); 80% (active) in test [1] (setting [8]); 54.5% in test [1] (at 50.0 µM); -1% in test [2] (setting [7]); 68% in test [2] (setting [8]); 97.1% (active) in test [2] (at 50.0 µM). Also, the growth inhibition in test [3] (setting [7]) was -1%; in test [3] (setting [8]), 67%; in test [3] (at 50.0 µM) it was 87% (active); in test [4] (setting [7]), -15%; in test [4] (setting [8]), 30%; in test [4] (at 50.0 µM), 96.5% (active). Also, the growth inhibition in test [5] (setting [7]) is -4%; in test [5] (setting [8]) it was 84% (active); in test [5] (at 50.0 µM), 95.7% (active); in test [6] (setting [7]) it was 0%; in test [6] (setting [8]), 61%; in test [6] (at 50.0 µM) it was 96.5% (active).
For `CN(C)CC1(N)C(=O)NC(=O)NC1=O`, the growth inhibition is 3% in test [1] (setting [7]); 10% in test [1] (setting [8]); 75.7% (active) in test [1] (at 50.0 µM); 4% in test [2] (setting [7]); 11% in test [2] (setting [8]); 78% (active) in test [2] (at 50.0 µM). Moreover, the growth inhibition in test [3] (setting [7]) is 4%; in test [3] (setting [8]) it was 8%; in test [3] (at 50.0 µM), 47.3%; in test [4] (setting [7]) it was -1%; in test [4] (setting [8]), -1%; in test [4] (at 50.0 µM), 43.6%. Moreover, the growth inhibition in test [5] (setting [7]) was 0%; in test [5] (setting [8]) it was 8%; in test [5] (at 50.0 µM), 95.2% (active); in test [6] (setting [7]), -1%; in test [6] (setting [8]), 10%; in test [6] (at 50.0 µM), 46.2%.
With `O=C(OCCl)c1ccccc1`, the growth inhibition in test [1] (setting [7]) is 11%; in test [1] (setting [8]), -4%; in test [1] (at 50.0 µM) it was 3.9%; in test [2] (setting [7]) it was -1%; in test [2] (setting [8]), -2%; in test [2] (at 50.0 µM) it was -5.6%. In addition, the growth inhibition is -4% in test [3] (setting [7]); 1% in test [3] (setting [8]); 13.5% in test [3] (at 50.0 µM); 7% in test [4] (setting [7]); -4% in test [4] (setting [8]); 45.5% in test [4] (at 50.0 µM). Besides, the growth inhibition in test [5] (setting [7]) was 8%; in test [5] (setting [8]), 13%; in test [5] (at 50.0 µM) it was -7.7%; in test [6] (setting [7]), 6%; in test [6] (setting [8]), 5%; in test [6] (at 50.0 µM) it was 15.7%.
As for `Oc1c(Cl)cc(Cl)c2ccccc12`, the growth inhibition was 11% in test [1] (setting [7]); 71% (active) in test [1] (setting [8]); 86.5% (active) in test [1] (at 50.0 µM); 7% in test [2] (setting [7]); 38% in test [2] (setting [8]); 27.6% in test [2] (at 50.0 µM). The growth inhibition in test [3] (setting [7]) is 4%; in test [3] (setting [8]), 63%; in test [3] (at 50.0 µM), 91.5% (active); in test [4] (setting [7]), 5%; in test [4] (setting [8]) it was 14%; in test [4] (at 50.0 µM), -18.9%. For the same compound, the growth inhibition in test [5] (setting [7]) was 12%; in test [5] (setting [8]) it was 44%; in test [5] (at 50.0 µM), 9.2%; in test [6] (setting [7]), 13%; in test [6] (setting [8]) it was 74% (active); in test [6] (at 50.0 µM), 87% (active).
Take `CO/C1=C\C(C)=C\C(C)C(O)C(C)C/C(C)=C/C=C/C(OC)C(C(C)C(O)C(C)C2(O)CC(O)C(C)C(C(C)C)O2)OC1=O` (configuration not stated): the growth inhibition in test [1] (setting [7]) was 1%; in test [1] (setting [8]), 84% (active); in test [1] (at 50.0 µM), 85.2% (active); in test [2] (setting [7]), -11%; in test [2] (setting [8]), 59%; in test [2] (at 50.0 µM), 77.3% (active). Also, the growth inhibition is 8% in test [3] (setting [7]); 85% (active) in test [3] (setting [8]); 84.5% (active) in test [3] (at 50.0 µM); 9% in test [4] (setting [7]); 78% (active) in test [4] (setting [8]); 74.1% (active) in test [4] (at 50.0 µM). Further, the growth inhibition in test [5] (setting [7]) is 5%; in test [5] (setting [8]) it was 88% (active); in test [5] (at 50.0 µM), 86.2% (active); in test [6] (setting [7]), 0%; in test [6] (setting [8]), 88% (active); in test [6] (at 50.0 µM), 81.2% (active).
Consider `N#CN(Cc1ccccc1)C(c1ccccc1)(c1ccccc1)c1ccccc1.[I][Sn]([c]1ccccc1)([c]1ccccc1)[c]1ccccc1`, for which the growth inhibition in test [1] (setting [7]) was 99% (active); in test [1] (setting [8]), 96% (active); in test [1] (at 50.0 µM), 98.8% (active); in test [2] (setting [7]), 100% (active); in test [2] (setting [8]), 98% (active); in test [2] (at 50.0 µM) it was 98.8% (active). Also, the growth inhibition in test [3] (setting [7]) was 100% (active); in test [3] (setting [8]) it was 98% (active); in test [3] (at 50.0 µM) it was 99.5% (active); in test [4] (setting [7]), 99% (active); in test [4] (setting [8]), 94% (active); in test [4] (at 50.0 µM), 98.2% (active). Moreover, the growth inhibition in test [5] (setting [7]) was 99% (active); in test [5] (setting [8]), 95% (active); in test [5] (at 50.0 µM), 97.7% (active); in test [6] (setting [7]), 99% (active); in test [6] (setting [8]) it was 96% (active); in test [6] (at 50.0 µM), 97% (active).
Turning to `[CH3][Sn]([CH3])([Br])[Br].c1ccc(-c2nnc(-c3ccccn3)nc2-c2ccccc2)cc1`, the growth inhibition is -3% in test [1] (setting [7]); 80% (active) in test [1] (setting [8]); 20.4% in test [1] (at 50.0 µM); -16% in test [2] (setting [7]); 58% in test [2] (setting [8]); 32.9% in test [2] (at 50.0 µM). For the same compound, the growth inhibition in test [3] (setting [7]) was -9%; in test [3] (setting [8]), 53%; in test [3] (at 50.0 µM) it was 16.4%; in test [4] (setting [7]), -17%; in test [4] (setting [8]), 90% (active); in test [4] (at 50.0 µM), 11.8%. The growth inhibition in test [5] (setting [7]) is -4%; in test [5] (setting [8]), 87% (active); in test [5] (at 50.0 µM) it was -3.3%; in test [6] (setting [7]) it was -23%; in test [6] (setting [8]), 47%; in test [6] (at 50.0 µM), 23.8%.
For `CC(=O)O[C@@H]1[C@@H](O)[C@H]2O[C@@H]3C=C(C)C(=O)[C@@H](O)[C@]3(CO)[C@]1(C)[C@]21CO1`, the growth inhibition in test [1] (setting [7]) was 14%; in test [1] (setting [8]), 85% (active); in test [1] (at 50.0 µM), 48.7%; in test [2] (setting [7]), 22%; in test [2] (setting [8]) it was 93% (active); in test [2] (at 50.0 µM), 20.1%. The growth inhibition was 13% in test [3] (setting [7]); 90% (active) in test [3] (setting [8]); 62.4% in test [3] (at 50.0 µM); 33% in test [4] (setting [7]); 92% (active) in test [4] (setting [8]); 23.5% in test [4] (at 50.0 µM). Further, the growth inhibition in test [5] (setting [7]) is 8%; in test [5] (setting [8]), 90% (active); in test [5] (at 50.0 µM), 85% (active); in test [6] (setting [7]), 18%; in test [6] (setting [8]), 95% (active); in test [6] (at 50.0 µM) it was 83.3% (active).
`CCCCCCCCCCC(=O)O.[Pb]`: the growth inhibition in test [1] (setting [7]) is -14%; in test [1] (setting [8]), 2%; in test [1] (at 50.0 µM), 55.5%; in test [2] (setting [7]), -10%; in test [2] (setting [8]) it was 6%; in test [2] (at 50.0 µM), 5.05%. Besides, the growth inhibition in test [3] (setting [7]) is -7%; in test [3] (setting [8]), 9%; in test [3] (at 50.0 µM) it was 38.5%; in test [4] (setting [7]), -2%; in test [4] (setting [8]), -1%; in test [4] (at 50.0 µM), 14.2%. The growth inhibition in test [5] (setting [7]) is -1%; in test [5] (setting [8]), -4%; in test [5] (at 50.0 µM) it was -16.1%; in test [6] (setting [7]), -5%; in test [6] (setting [8]), -12%; in test [6] (at 50.0 µM), 68.2%.

The record behind these values is PubChem BioAssay (NCI).
